Assay outcomes (PubChem)
Nrf2 inh: Nrf2 qHTS screen for inhibitors; A549 ARE-Fluc reporter, luciferase luminescence, 18-24 h; Potency, µM (titrated, usually from 46 µM), for inactives: top-dose activity change, negative = inhibition, actives largely listed as inhibitors; 360,000 tested, 2.1% active; AID 504444, 2011; also: potency is read from the fitted curve at half-maximal effect; % is scaled to controls: 0 for no effect and ±100 for the full control effect; nearly all actives have a fitted effect of over 60% in size
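In this cell-based qHTS, ARE-driven firefly luciferase in A549 cells reports Nrf2 activity; the luminescent signal after BugLite lysis is the measured value, with a prior CellTiter-Fluor read for cell health.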
Nrf2 activator: qHTS of Nrf2 Activators. AREc32 ARE-luciferase reporter (MCF7-derived line), luminescence, 24 h. Potency, µM (highest dose often 46.1 µM), without a hit: top-dose activation, most hits filed as activators. 410,000 tested, 0.31% active; also: potency is read from the fitted curve at half-maximal effect; % of control where 0% means no effect; nearly all actives have a fitted effect of over 65% in size
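Nrf2 activation is followed as ARE-luciferase induction in the AREc32 line after one day of compound treatment; luminescence is read with Steady-Glo.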
A549 tox: Nrf2 qHTS screen for inhibitors: counterscreen for cytotoxicity | A549 ARE-Fluc cells, CellTiter-Fluor viability, 18-24 h | Potency, µM (titrated, usually from 46 µM), without a hit: at the top dose activity change, negative = cytotoxicity, actives largely listed as inhibitors | 390,000 tested, 0.16% active | AID 504648, 2011; also: potency is read from the fitted curve at half-maximal effect; % is scaled to controls: 0 for no effect and ±100 for the full control effect
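A549 ARE-Fluc cells in 5% FBS OPTI-MEM, 5000 cells/well, rested 2 h then exposed to compounds in concentration-response for 18-24 h at 37 °C. Viability by CellTiter-Fluor fluorescence (Ex 405/Em 525) after 30 min; luciferase luminescence (BugLite, 15 min, RT) read afterwards.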
Mito fusion yeast: qHTS Assay for Small Molecule Inhibitors of Mitochondrial Division or Activators of Mitochondrial Fusion; S. cerevisiae fusion-defective mutant growth rescue, CellTiterGlo 48 h; Potency, µM (doses to about 46.1 µM), inactives show at the highest dose growth rescue (activation), actives largely listed as activators; 320,000 tested, 0.23% active; also: potency is read from the fitted curve at half-maximal effect; % of control where 0% means no effect; nearly all actives have a fitted effect of over 45% in size
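Yeast fusion mutant, YPEG (non-fermentable carbon), compound, 48 h at 37C non-permissive; CellTiterGlo added, 10 min RT, luminescence read. Rescued growth = division inhibition.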
miR-21 reporter: qHTS Assay for Modulators of miRNAs and/orActivators of miR-21. HeLa miR-21 FLuc reporter, luciferase, 48 h. Potency, µM (series often up to 38.3 µM), without a hit: at the top dose activity change, positive = activation, actives largely listed as activators. 340,000 tested, under 10 active. AID 2288, 2010;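 also: % of control where 0% means no effect; miR-21 action dims this reporter so a rising signal means less miR-21 action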
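HeLa cells stably expressing CMV-driven firefly luciferase with a downstream miR-21 binding sequence, endogenously expressing miR-21, were treated with titrations (up to about 40uM final) for 48 hours at 37 degree Celsius. Luciferase luminescence was read after lysis.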
Numbers without * were called inactive. Hits are enriched below; roughly 2.3% of the tested compounds scored in any of these assays. Calls follow the shape of the dose curve; as a rule, active = well fitted curve in the direction sought with a large enough effect; inconclusive = small, poorly fitted or top-dose-only effect, or another doubt; inactive = no such curve, though single readings can be large; an effect the other way counts as inactive or inconclusive.

`O=C(NNc1ccccc1)C(=O)NNS(=O)(=O)c1ccc([N+](=O)[O-])cc1` gave Nrf2 inh 18µM*, Nrf2 activator 1%, A549 tox -15%, Mito fusion yeast -4% and miR-21 reporter 16%.
For CC(C)CCNC(=O)c1c[nH]c2ccc(S(=O)(=O)Nc3cccc(C(F)(F)F)c3)cc2c1=O the results were Nrf2 activator 0%, A549 tox 2% and miR-21 reporter -2%.
`Cc1ccc(-c2noc(CSc3nnc(-c4ccncc4)n3-c3ccc(C)cc3)n2)cc1` gave Nrf2 inh inconclusive, Nrf2 activator -1%, A549 tox -15%, Mito fusion yeast 9% and miR-21 reporter 4%.
For Cc1ccsc1-c1nc(CSCC(=O)N2CCN(c3ccccc3)CC2)c(C)o1 the results were Nrf2 inh inconclusive, Nrf2 activator 3%, A549 tox 3%, Mito fusion yeast inconclusive and miR-21 reporter 16%.
N#Cc1c(NC(NC(=O)c2ccco2)C(=O)c2ccccc2)sc2c1CCCC2 (stereo not drawn) was read as Nrf2 inh -16%, Nrf2 activator inconclusive, A549 tox -11%, Mito fusion yeast 13µM* and miR-21 reporter -24%.
Screening COc1cc(F)c(S(=O)(=O)N2CCN(S(=O)(=O)c3ccc4c(c3)OCCO4)CC2)c(F)c1 returned Nrf2 inh 2% and A549 tox -9%.
For O=C1C=C(N2CCOCC2)c2ccccc2C1=O the results were Nrf2 inh 21µM*, Nrf2 activator -4%, A549 tox inconclusive, Mito fusion yeast -20% and miR-21 reporter inconclusive.
`O=C1C(Nc2ccccc2)=C/C(=N/S(=O)(=O)c2cccs2)c2ccccc21` gave Nrf2 inh 8.2µM*, Nrf2 activator -2%, A549 tox 15µM*, Mito fusion yeast -25% and miR-21 reporter inconclusive.
`CSCC[C@H](NC(=O)c1cccc(S(=O)(=O)N2CCCCCC2)c1)c1nc2ccccc2[nH]1` gave Nrf2 inh 18µM*, Nrf2 activator 0% and A549 tox inconclusive.
For Cc1ccc(C(=O)N2CCN(Cc3cc(=O)n4nc(-c5ccccc5)sc4n3)CC2)cc1 the results were Nrf2 activator 6%, A549 tox 5% and miR-21 reporter 0%.
`CCN1C(=O)c2ccccc2S(=O)c2ccc(C(=O)N3CCN(c4cccc(C)c4)C(C)C3)cc21` (stereo not drawn) gave Nrf2 inh 16µM*, Nrf2 activator 1%, A549 tox -29% and miR-21 reporter inconclusive.
Screening Cc1ccc(S(=O)(=O)n2cnc3cc([N+](=O)[O-])ccc32)cc1C returned Nrf2 inh -13%, Nrf2 activator 0%, A549 tox -2%, Mito fusion yeast 2% and miR-21 reporter 0%.
CC(=O)Nc1cccc(C(=O)/C=C/c2ccc(Br)cc2)c1 was read as Nrf2 inh inconclusive, Nrf2 activator inconclusive, A549 tox inconclusive, Mito fusion yeast 14µM* and miR-21 reporter inconclusive.
`Cc1ccc(C(=O)N(C)CC(=O)Nc2ccc(Cl)c(C(F)(F)F)c2)cc1S(=O)(=O)N1CCCCC1` gave Nrf2 inh 5.8µM*, Nrf2 activator 0%, A549 tox inconclusive and Mito fusion yeast 1%.
CCC(=O)N1CCN(c2ccc(NC(=O)c3cc4ccccc4o3)cc2Cl)CC1 was read as Nrf2 inh inconclusive, Nrf2 activator -3%, A549 tox inconclusive, Mito fusion yeast 17% and miR-21 reporter inconclusive.
Screening COc1ccccc1C(=O)NNC(=O)c1cccc(Br)c1 returned Nrf2 inh inconclusive, Nrf2 activator 6.3µM*, A549 tox 16%, Mito fusion yeast 2% and miR-21 reporter -53%.
`C=CCn1c(SCCC)nc2ccccc2c1=O` gave Nrf2 inh 3% and A549 tox -1%.
Screening O=C(CSc1ccccc1Cl)N1CCC(c2nc3ccccc3s2)CC1 returned Nrf2 inh inconclusive, Nrf2 activator 1%, A549 tox 3%, Mito fusion yeast 5% and miR-21 reporter 4%.
For O=C(NCCn1cc(SCc2ccccc2)c2ccccc21)c1cccs1 the results were Nrf2 inh inconclusive, Nrf2 activator 0%, A549 tox -2% and miR-21 reporter 30%.
`CN(CCc1ccccc1)C(=O)c1cccc(NC(=O)Cc2cccc(NC(=O)C3CCCN(C(=O)C4CCCCC4)C3)c2)c1` (stereo not drawn) gave Nrf2 inh inconclusive, Nrf2 activator 6% and A549 tox -9%.
`O=C(CSc1nc(=O)n(CCN2CCOCC2)c2c1CCC2)Nc1ccc(OC(F)(F)F)cc1` gave Nrf2 inh 18µM*, Nrf2 activator 2%, A549 tox -1% and Mito fusion yeast -8%.
`CC(=O)Nc1cccc(C(=O)/C=C/c2ccc(/C=C/C(=O)c3cccc(NC(C)=O)c3)cc2)c1` gave Mito fusion yeast -5% and miR-21 reporter 27%.
Screening CCOC(=O)C1=C(CSc2nc3ccccc3s2)NC(=O)NC1c1cc(C)ccc1C (stereo not drawn) returned Nrf2 inh inconclusive, Nrf2 activator 5%, A549 tox -6%, Mito fusion yeast 11% and miR-21 reporter 18%.
Cc1cc(/C=N/n2cnnc2)c(C)n1-c1ccc(OCc2ccc(Cl)cc2)cc1 was read as Nrf2 inh 9.2µM*, Nrf2 activator 6%, A549 tox -10%, Mito fusion yeast 6% and miR-21 reporter 17%.
`COc1ccc(C2C3=C(CC(C)(C)CC3=O)Oc3ncn(CC(C)C)c(=N)c32)cc1` (stereo not drawn) gave Nrf2 inh 7%, Nrf2 activator 2%, A549 tox -7%, Mito fusion yeast -13% and miR-21 reporter 9%.
For COc1ccccc1N1CCN(C(=O)CN2C(=O)COc3ccc(S(=O)(=O)N4CCC(C)CC4)cc32)CC1 the results were Nrf2 inh -5%, Nrf2 activator 0%, A549 tox 1% and miR-21 reporter 1%.
For COc1ccc(C(=O)NCCn2cc(SCC(=O)Nc3cccc(C)c3)c3ccccc32)cc1 the results were Nrf2 inh inconclusive, Nrf2 activator 1%, A549 tox -18% and miR-21 reporter inconclusive.
`CCCC(=O)N1CCN(c2ccc(NC(=O)c3cc4ccccc4o3)cc2Cl)CC1` gave Nrf2 inh 13µM*, Nrf2 activator -4%, A549 tox inconclusive, Mito fusion yeast inconclusive and miR-21 reporter inconclusive.
`O=C(NCC1CCCN1S(=O)(=O)c1cccs1)c1ccc(F)cc1` (stereo not drawn) gave Nrf2 inh -19%, Nrf2 activator 0%, A549 tox 2% and Mito fusion yeast 5%.
For O=C(O)c1cccc(CN2C(=O)c3ccccc3C2=O)c1 the results were Nrf2 inh 3%, Nrf2 activator 0%, A549 tox 9%, Mito fusion yeast -2% and miR-21 reporter -2%.
For COc1ccc(-c2onc(C)c2C)cc1S(=O)(=O)NC1CCCCC1 the results were Nrf2 inh -21%, Nrf2 activator 3%, A549 tox -1% and miR-21 reporter 0%.
Screening Cc1ccc(C)c(N2CCN(C(=O)CN3C(=O)COc4ccc(S(=O)(=O)N5CCC(C)CC5)cc43)CC2)c1 returned Nrf2 inh 3%, Nrf2 activator -1%, A549 tox 0% and miR-21 reporter -1%.
